Drawing on PubChem BioAssay (NCATS), this text covers Potency for 40 compounds.

Each structure is given as a SMILES string. Unmarked numbers belong to inactive results.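 Rule for the calls: active = compounds whose dose series gives a full or clear partial fitted curve of increased nuclear translocation; inconclusive = weak partial curve or effect only at the top dose; inactive = no dose-dependent translocation response.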
Potency is the fitted concentration of half-maximal effect.

The target in this assay is Glucocorticoid receptor (Homo sapiens) (UniProt P04150). Description: GR-GFP Redistribution (AID 450). As to conditions: U2OS GR-GFP nuclear translocation, laser cytometry, 2 h; series mostly up to 20.6 µM.
Chain of Glucocorticoid receptor (Homo sapiens) (P04150 whole entry, looked up): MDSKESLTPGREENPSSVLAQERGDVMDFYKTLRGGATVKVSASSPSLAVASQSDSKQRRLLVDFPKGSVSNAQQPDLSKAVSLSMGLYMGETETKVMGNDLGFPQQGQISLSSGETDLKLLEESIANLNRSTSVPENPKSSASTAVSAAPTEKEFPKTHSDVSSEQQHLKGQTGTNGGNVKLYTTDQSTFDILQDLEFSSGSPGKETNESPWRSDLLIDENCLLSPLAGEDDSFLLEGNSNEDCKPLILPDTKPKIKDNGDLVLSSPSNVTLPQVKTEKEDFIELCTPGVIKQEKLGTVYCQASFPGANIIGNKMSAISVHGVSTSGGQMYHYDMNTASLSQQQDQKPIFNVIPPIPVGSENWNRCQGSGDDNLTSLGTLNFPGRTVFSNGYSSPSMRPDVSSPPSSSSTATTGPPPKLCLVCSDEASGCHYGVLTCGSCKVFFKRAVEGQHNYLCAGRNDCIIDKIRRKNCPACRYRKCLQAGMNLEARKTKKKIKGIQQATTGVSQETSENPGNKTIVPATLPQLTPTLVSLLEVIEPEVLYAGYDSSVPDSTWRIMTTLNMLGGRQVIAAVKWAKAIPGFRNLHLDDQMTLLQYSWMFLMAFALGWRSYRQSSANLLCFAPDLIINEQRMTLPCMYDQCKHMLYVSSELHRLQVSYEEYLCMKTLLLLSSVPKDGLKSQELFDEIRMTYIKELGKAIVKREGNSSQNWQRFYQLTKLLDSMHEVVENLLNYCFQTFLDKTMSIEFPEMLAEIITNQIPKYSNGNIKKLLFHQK
Take `CC(C)C1Cc2c(sc3c2c(=O)n(Cc2ccccc2)c2nncn32)CO1` (stereo not given): the Potency was greater than 20.6 µM.
For `COC(=O)CSc1ncnc2c1sc1nc(-c3ccco3)c3c(c12)CC(C)(C)OC3` the value was greater than 20.6 µM.
For the compound `CCCCOC(=O)CCc1nc2ccccc2[nH]1`, the Potency was greater than 20.6 µM.
For `O=c1c2c3c(sc2n2cnnc2n1C1CCCCC1)CCC3`, the Potency is greater than 20.6 µM.
The value for `Cn1c(=O)c2c(nc(N3CCC(C(N)=O)CC3)n2CCSc2nc3ccccc3s2)n(C)c1=O` was greater than 20.6 µM; that for `COc1ccc(CSc2nnc(C)n2N)cc1Br` was greater than 20.6 µM.
The value for `COc1ccccc1N1CCN(C(=O)c2c(C)cc(=O)oc2C)CC1` was greater than 20.6 µM.
The value for `O=C(CC(c1ccc(F)cc1)c1ccco1)N1CCCC1` (stereo not given) was greater than 20.6 µM; that for `C/C(=N\O)C1(C)N(O)C(C)(C)C(c2ccco2)=[N+]1[O-]` (stereo not given) was greater than 20.6 µM.
Regarding `CC(NC(=O)NCCCC(=O)O)(C(F)(F)F)C(F)(F)F`, the Potency is greater than 20.6 µM.
The value for `CCOC(=O)CC(=O)CSc1nc(N)c(C#N)c(-c2ccc(F)cc2)c1C#N` was greater than 20.6 µM.
For `CCOc1ccc(C2/C(=C(/O)c3ccc(OC)cc3)C(=O)C(=O)N2c2cc(C)on2)cc1OC` (stereo not given) the value was greater than 20.6 µM.
For the compound `CC(C)NCc1c(O)c(Br)cc2oc3c(c12)CCCC3`, the Potency was greater than 20.6 µM.
For `COc1cccc(COc2nc3c(c(=O)n(C)c(=O)n3C)n2C)c1` the value was greater than 20.6 µM; for `O=C(Nc1ccc2c(c1)OCCO2)c1ccc(Br)o1`, greater than 20.6 µM.
For `Nc1nc2n(n1)C(c1cccs1)CC(c1ccc(Br)cc1)N2` (stereo not given) the value was greater than 20.6 µM; for `COc1ccc(/C(O)=C2\C(=O)C(=O)N(CCN(C)C)C2c2cccc(OC)c2OC)cc1` (stereo not given), greater than 20.6 µM.
The value for `Cc1cc(C)c2nc(SCCC#N)nc(C)c2c1` was greater than 20.6 µM.
As for `c1cncc(-c2nnc3sc(-c4ccco4)nn23)c1`, the Potency was greater than 20.6 µM.
The value for `CCCCNC(=O)N1CCOCCOCCN(C(=O)NCCCC)CCOCC1` was greater than 20.6 µM; that for `CC(=O)NC1(C(F)(F)F)C(=O)Nc2c1c(=O)n(C)c(=O)n2C` (stereo not given) was greater than 20.6 µM; that for `Nc1ccc2[nH]ncc2c1` was greater than 20.6 µM.
Turning to `CCOC(=O)c1c(C)n(C)c2ccc(OC)c(NC(=O)CCN3CCSCC3)c12`, the Potency is greater than 20.6 µM.
The value for `O/N=C1\CCc2cc(Cl)ccc21` was greater than 20.6 µM; that for `COCC(C)Nc1ncnc2c1cnn2-c1ccc(Cl)cc1` (stereo not given) was greater than 20.6 µM; that for `CCOC(=O)CSc1nc(N(C)C)nc(N(C)C#N)n1` was greater than 20.6 µM.
The value for `COc1ccc(OC)c(C2=Nn3c(nnc3C3CCCCC3)SC2)c1` was greater than 20.6 µM; that for `CCN(CC)C(=O)CN(C#N)c1nc(NC(C)C)nc(NC(C)C)n1` was greater than 20.6 µM; that for `CCc1[nH]c(=O)c(C#N)c2c1CSC(C)(C)C2` was greater than 20.6 µM.
The value for `Cc1cc(/C(O)=C2\C(=O)C(=O)N(CCN(C)C)C2c2ccncc2)ccc1OCc1ccccc1` (stereo not given) was greater than 20.6 µM; that for `COc1ccc(OC)c(C2C(C#N)=C(N)Oc3cc(C)n(Cc4ccccn4)c(=O)c32)c1` (stereo not given) was greater than 20.6 µM.
As to `Cc1nnc(N2CCOCC2)c2ccccc12`, the Potency is greater than 20.6 µM.
Regarding `CCC1=Nc2ccccc2NC2=C1C(=O)CCC2`, the Potency is greater than 20.6 µM.
Take `O=C(O)C1CCCCN1S(=O)(=O)c1cccc2nsnc12` (stereo not given): the Potency is greater than 20.6 µM.
The value for `COc1cccc(-c2nn3c(-c4ccco4)nnc3s2)c1` was greater than 20.6 µM; that for `COc1ccc(Cl)cc1N=Cc1c(O)cc(C)oc1=O` was greater than 20.6 µM; that for `Cc1ccc(N(Cc2cc3ccccc3[nH]c2=O)C(=O)c2ccco2)c(C)c1` was greater than 20.6 µM.
Take `CCCCNC(=O)c1cc2n(n1)C(C(F)(F)F)CC(c1ccccc1)N2` (stereo not given): the Potency is greater than 20.6 µM.
As to `COC(=O)c1cc(Br)c(=O)n(-c2nccs2)c1`, the Potency is greater than 20.6 µM.
On to `CCc1cccc(C)c1N(C(=O)Cn1c(=O)[nH]c2ccccc21)C(C)COC` (stereo not given), for which the Potency is greater than 20.6 µM.
